The structures appear in SMILES notation.

In general, inhibition refers to the drop in the measured response relative to a control, in per cent.
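Also: values are mean percent inhibition of FLT1.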

Sequence of Vascular endothelial growth factor receptor 1 (Homo sapiens) (P17948 whole entry): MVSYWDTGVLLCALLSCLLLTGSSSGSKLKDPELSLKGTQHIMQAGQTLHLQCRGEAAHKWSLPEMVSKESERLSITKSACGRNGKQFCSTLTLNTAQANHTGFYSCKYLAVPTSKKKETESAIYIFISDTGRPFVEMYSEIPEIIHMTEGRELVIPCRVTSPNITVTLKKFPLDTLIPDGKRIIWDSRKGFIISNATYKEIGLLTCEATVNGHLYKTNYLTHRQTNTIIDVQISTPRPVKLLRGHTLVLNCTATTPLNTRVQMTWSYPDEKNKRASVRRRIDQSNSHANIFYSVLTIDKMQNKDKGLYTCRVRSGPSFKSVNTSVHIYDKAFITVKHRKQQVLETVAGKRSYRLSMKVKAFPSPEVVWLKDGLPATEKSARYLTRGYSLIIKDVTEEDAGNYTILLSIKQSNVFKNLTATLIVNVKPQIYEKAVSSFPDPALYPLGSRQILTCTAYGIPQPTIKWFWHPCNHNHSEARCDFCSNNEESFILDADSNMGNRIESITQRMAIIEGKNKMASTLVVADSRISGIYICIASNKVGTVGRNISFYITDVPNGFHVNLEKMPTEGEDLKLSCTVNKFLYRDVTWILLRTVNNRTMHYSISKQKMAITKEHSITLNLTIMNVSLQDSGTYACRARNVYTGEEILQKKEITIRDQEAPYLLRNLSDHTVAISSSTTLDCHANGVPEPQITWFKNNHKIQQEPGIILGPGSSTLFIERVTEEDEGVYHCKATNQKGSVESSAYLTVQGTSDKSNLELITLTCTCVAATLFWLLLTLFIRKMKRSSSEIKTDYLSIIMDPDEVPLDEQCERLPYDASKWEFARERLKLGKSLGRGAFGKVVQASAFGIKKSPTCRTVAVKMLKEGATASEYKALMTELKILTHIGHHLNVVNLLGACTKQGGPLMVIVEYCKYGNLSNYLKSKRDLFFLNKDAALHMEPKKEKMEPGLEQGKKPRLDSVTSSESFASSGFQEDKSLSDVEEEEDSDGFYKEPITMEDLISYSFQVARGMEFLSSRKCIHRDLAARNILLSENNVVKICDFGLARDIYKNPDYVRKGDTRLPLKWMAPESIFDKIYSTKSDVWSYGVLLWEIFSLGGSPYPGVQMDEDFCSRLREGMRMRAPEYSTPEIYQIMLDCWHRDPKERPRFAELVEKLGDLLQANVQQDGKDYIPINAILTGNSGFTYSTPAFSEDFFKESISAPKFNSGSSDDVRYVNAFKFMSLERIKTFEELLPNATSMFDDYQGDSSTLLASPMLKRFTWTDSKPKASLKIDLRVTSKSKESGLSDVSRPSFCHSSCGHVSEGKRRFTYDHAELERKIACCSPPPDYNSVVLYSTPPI

This assay has as its target Vascular endothelial growth factor receptor 1 (Homo sapiens) (UniProt P17948). As to conditions: at 0.1 µM.
`COc1cc2c(cc1Nc1nc(N3CCc4ccccc43)c3cc[nH]c3n1)N(C(=O)CN(C)C)CC2`: the inhibition was determined as 1.49%.
The result for `CCN1CCC(CC(=O)Nc2n[nH]c3nc(-c4cccs4)c(Br)cc23)CC1` reads 0.44%; that for `NCc1ccc(-c2nc(-c3ccc(Cl)c(O)c3)c(-c3ccncc3)[nH]2)cc1`, 19.8%.
The result for `COC(=O)Nc1nc2cc(Oc3ccc(NC(=O)Nc4cccc(C(=O)O)c4)cc3)ccc2[nH]1` reads 3.38%.
For `O=C(Nc1n[nH]c2nc(-c3ccco3)c(Br)cc12)C1CC1`, the inhibition stood at 2.26%.
The result for `CCn1c(-c2nonc2N)nc2cnc(Oc3cccc(NC(=O)c4ccc(OCCN5CCOCC5)cc4)c3)cc21` reads 0.64%; that for `COc1cccc(-n2ncc3c(N/N=C/c4cccc(F)c4)ncnc32)c1`, -0.74%.
The result for `Nc1ncnc2occ(-c3ccc(NC(=O)Nc4cccc(C(F)(F)F)c4)cc3)c12` reads 56%.
With `CCn1c(-c2nonc2N)nc2cncc(C(=O)N3CC[C@H](N)C3)c21`, the inhibition was -0.71%.
The result for `COc1cc2ncn(-c3cc(O[C@@H](C)c4ccccc4Cl)c(C(N)=O)s3)c2cc1OC` reads 4.55%.
The result for `CCCN1CCC(Oc2cc(Nc3nc(Nc4cccc(F)c4C(N)=O)c4cc[nH]c4n3)c(OC)cc2Cl)CC1` reads -0.02%; that for `[O-][S+]1CCN(Cc2ccc(-c3ccc4ncnc(Nc5ccc(OCc6ccccc6)c(F)c5)c4c3)o2)CC1`, 1.64%; that for `Cc1ccc(C(=O)NC2CCCCC2)cc1-c1ccc(C(=O)NCC2CC2)cc1`, 2.97%.
The result for `CNC(=O)c1cncc(/C=C/c2c(Cl)cccc2Cl)c1` reads 0.03%; that for `CN(C)c1cc2c(Nc3ccc4nc(Cc5ccccc5)[nH]c4c3)ncnc2cn1`, 3.21%.

Values taken from ChEMBL document CHEMBL1961873, “Compounds: GSK PKIS; Assays: Nanosyn kinase panel” (2012).
